# Measurements published in the antibiotic and cytotoxicity screens of Wong et al. (2023).
# Hit rate of the full screen: of about 39,000 compounds, about 3,300 (8.5%) were called active. This excerpt belongs to a sample that is enriched for actives.
# Tested on: HepG2
# Assay: cytotoxicity call (relative viability < 0.9)
# Conditions: 10 µM
row,Compound,cytotoxicity call
1,COc1ccc(-c2cnc3c(c2)C(=O)N([C@@H](C)CO)C[C@@H](C)[C@@H](CN(C)C(=O)Cc2ccccn2)O3)cc1,inactive
2,COc1cc2c(cc1OC)C(=O)OC2,inactive
3,Cc1cc(C)c(NC(=O)[C@@H](N)Cc2ccccc2)c(Cl)c1,active
4,Cc1ccc(S(=O)(=O)N(C)C[C@H]2Oc3c(NC(=O)c4ccncc4)cccc3C(=O)N([C@H](C)CO)C[C@@H]2C)cc1,inactive
5,C[C@@H]1CN([C@H](C)CO)C(=O)c2cc(NC(=O)CCC(F)(F)F)ccc2O[C@@H]1CN(C)Cc1ccc(Cl)c(Cl)c1,inactive
6,C[C@H]1CC=CC[C@H](c2ccc3c(c2)OCO3)NC(=O)[C@@H](Cc2ccccc2)N(C)C(=O)c2ccccc2O1,inactive
7,COc1ccc(NC(=O)O[C@H]2[C@@H]3OC(=O)[C@@H](Cc4ccc5ccccc5c4)C/C=C/C[C@H](Cc4ccc5ccccc5c4)C(=O)O[C@H]3[C@@H](OC)O[C@@H]2CO)cc1,active
8,Nc1cccc(-c2cccs2)c1,inactive
9,C[C@@H]1CN([C@H](C)CO)S(=O)(=O)c2ccc(C#CC3(O)CCCC3)cc2O[C@@H]1CN(C)C(=O)c1ccccc1,inactive
10,C[C@@H]1CN([C@H](C)CO)C(=O)Cc2cc(N(C)C)ccc2O[C@@H]1CN(C)S(=O)(=O)c1ccc(Cl)cc1,inactive
11,CC(C)N1C[C@H](CN(C)Cc2ccc(Oc3ccccc3)cc2)Oc2c(NC(=O)c3ccncc3)cccc2C1=O,inactive
12,C[C@H]1CN([C@@H](C)CO)C(=O)Cc2cc(NC(=O)Nc3ccccc3)ccc2O[C@H]1CN(C)S(=O)(=O)c1cn(C)cn1,inactive
13,C[C@H](CO)N1C[C@H](C)[C@H](CN(C)Cc2ccc(Oc3ccccc3)cc2)Oc2ccc(NS(=O)(=O)c3ccccc3)cc2CC1=O,inactive
14,C[C@@H]1CCCCO[C@@H](CN(C)CC2CC2)[C@@H](C)CN([C@H](C)CO)C(=O)c2cc(NC(=O)Nc3cccc4ccccc34)ccc2O1,inactive
15,Cc1noc(C)c1S(=O)(=O)Nc1ccc2c(c1)C(=O)N([C@H](C)CO)C[C@H](C)[C@@H](CN(C)C(=O)NC1CCCCC1)O2,inactive
16,C[C@@H]1CN([C@H](C)CO)C(=O)c2cccc(NC(=O)Nc3cccc4ccccc34)c2O[C@@H]1CN(C)S(=O)(=O)c1ccc(Cl)cc1,inactive
17,NC(=O)CCN1C(=O)c2ccccc2C1=O,inactive
18,C[C@H](CO)N1C[C@H](C)[C@H](CN(C)Cc2ccc(C(F)(F)F)cc2)Oc2ccc(NC(=O)Nc3ccc4c(c3)OCO4)cc2CC1=O,inactive
19,O=C1N[C@@H](Cc2c[nH]c3ccccc23)COC(=O)[C@@H](Cc2ccc(F)cc2)CCC=CC[C@H]1CC(=O)N(CCO)Cc1ccccc1,inactive
20,C[C@H](CO)N1C[C@H](C)[C@H](CN(C)S(=O)(=O)c2cccc(F)c2)Oc2ncc(C#CC3CCCC3)cc2C1=O,inactive

row,Compound,cytotoxicity call
1,COc1ccc(-c2cc(=O)c3c(O)cc(OC)c(OC)c3o2)c(OC)c1,inactive
2,CNC[C@@H]1OCCCC[C@@H](C)Oc2ccc(NC(=O)CCCN(C)C)cc2C(=O)N([C@H](C)CO)C[C@H]1C,inactive
3,N#CCN(CC#N)C(=O)c1ccco1,inactive
4,C[C@@H]1CN([C@H](C)CO)C(=O)CCCn2nncc2CO[C@@H]1CN(C)C(=O)c1ccc(N2CCN(C)CC2)cc1,inactive
5,CC(C)NC(=O)N(C)C[C@@H]1Oc2c(NS(=O)(=O)c3cn(C)cn3)cccc2C(=O)N([C@H](C)CO)C[C@H]1C,inactive
6,C[C@H](CO)N1C[C@H](C)[C@@H](CN(C)Cc2ccncc2)OCCCC[C@H](C)Oc2ccc(NC(=O)C3CCCCC3)cc2C1=O,inactive
7,COc1ccc([Si](C)(C)[C@@H]2[C@@H](CCO)O[C@]3(C(=O)N(Cc4ccc(N(C=O)c5ccccc5)cc4)c4ccccc43)[C@H]2C)cc1,active
8,C[C@H](CO)N1C[C@H](C)[C@@H](CN(C)C(=O)Nc2cccc3ccccc23)OCCCC[C@H](C)Oc2ccc(NC(=O)c3ccccc3)cc2C1=O,inactive
9,CNC[C@H]1Oc2ccc(NC(=O)Cn3cnnn3)cc2CC(=O)N([C@@H](C)CO)C[C@H]1C,inactive
10,C[C@@H]1CCCCO[C@H](CN(C)Cc2ccc3c(c2)OCO3)[C@H](C)CN([C@@H](C)CO)C(=O)c2cc(NC(=O)Nc3ccc(F)cc3)ccc2O1,active
11,C[C@H]1CCCCO[C@@H](CN(C)Cc2ccncc2)[C@@H](C)CN([C@@H](C)CO)C(=O)c2cc(NC(=O)Nc3ccc(F)cc3)ccc2O1,inactive
12,C[C@H]1CN([C@@H](C)CO)C(=O)c2cccc(NC(=O)Nc3cccc4ccccc34)c2O[C@H]1CN(C)Cc1ccc(Oc2ccccc2)cc1,active
13,COc1ccc(S(=O)(=O)Nc2ccc3c(c2)C(=O)N([C@H](C)CO)C[C@@H](C)[C@H](CN(C)C(=O)C2CCCCC2)OCCCC[C@@H](C)O3)cc1,inactive
14,C[C@@H]1CCCCO[C@@H](CN(C)C(=O)Nc2ccc(F)cc2)[C@H](C)CN([C@H](C)CO)C(=O)c2cc(NC(=O)NC3CCCCC3)ccc2O1,inactive
15,C[C@@H]1CN([C@@H](C)CO)C(=O)c2ccccc2-c2ccccc2CO[C@H]1CN(C)C(=O)c1cc(Cl)cc(Cl)c1,inactive
16,C[C@H]1CN([C@@H](C)CO)C(=O)CCCn2cc(nn2)CO[C@H]1CN(C)C(=O)Nc1cccc(Oc2ccccn2)c1,inactive
17,C[C@@H]1CCCCO[C@@H](CN(C)Cc2ccccc2)[C@@H](C)CN([C@H](C)CO)C(=O)c2cc(NC(=O)CCCCCC(=O)Nc3ccccc3N)ccc2O1,inactive
18,C[C@H](CO)N1C[C@H](C)[C@@H](CN(C)Cc2ccc(-c3ccccc3)cc2)Oc2ccc(NC(=O)Nc3ccc(F)cc3)cc2C1=O,inactive
19,Cc1cccnc1[C@H](c1ccc(F)cc1)N(C)C(=O)C1CCN(CCOc2ccc(Cl)cc2Cl)CC1,inactive
20,CC(C)OC(=O)[C@H](C)N[P@](=O)(OC[C@H]1O[C@@H](n2ccc(=O)[nH]c2=O)[C@@](C)(O)[C@@H]1O)Oc1ccccc1,inactive

row,Compound,cytotoxicity call
1,COc1cccc2c1C(=O)c1c(O)c3c(c(O)c1C2=O)CC(O)(C(=O)CO)CC3OC1CC(N)C(O)C(C)O1.Cl (stereo unspecified),active
2,C[C@@H]1CN([C@@H](C)CO)C(=O)c2cc(NC(=O)c3ccccc3)ccc2O[C@@H](C)CCCCO[C@@H]1CN(C)CC1CCCCC1,inactive
3,CCCC(=O)Nc1ccc2c(c1)OC[C@H](C)N(Cc1ccc(-c3ccccn3)cc1)C[C@@H](C)[C@H](OC)CN(C)C2=O,inactive
4,CNC(=O)C[C@H]1CC[C@@H]2[C@H](COC[C@@H](O)CN2C(=O)c2ccccn2)O1,inactive
5,COc1ccc(S(=O)(=O)Nc2ccc3c(c2)C(=O)N([C@H](C)CO)C[C@H](C)[C@@H](CN(C)Cc2ccc(Cl)c(Cl)c2)OCCCC[C@@H](C)O3)cc1,active
6,C[C@@H]1CN([C@H](C)CO)C(=O)c2cc(NS(=O)(=O)c3cccs3)ccc2O[C@@H](C)CCCCO[C@@H]1CN(C)C(=O)NC1CCCCC1,active
7,C[C@@H]1CN([C@H](C)CO)C(=O)c2cccc(NC(=O)Nc3ccc(F)cc3)c2O[C@@H]1CN(C)Cc1ccc(Oc2ccccc2)cc1,active
8,C[C@H]1CN([C@@H](C)CO)C(=O)c2cc(-c3ccc(C#N)cc3)cnc2O[C@@H]1CN(C)C(=O)Nc1ccc(C(F)(F)F)cc1,inactive
9,O=C(O)c1cc(O)c2c(c1)C(C1c3cc(C(=O)O)cc(O)c3C(=O)c3c(OC4OC(CO)C(O)C(O)C4O)cccc31)c1cccc(OC3OC(CO)C(O)C(O)C3O)c1C2=O (stereo unspecified),active
10,C[C@@H]1CN([C@@H](C)CO)C(=O)c2cccc(NC(=O)C3CCCCC3)c2O[C@@H]1CN(C)S(=O)(=O)c1cn(C)cn1,inactive
11,C[C@@H]1CCCCO[C@H](CN(C)CC2CCCCC2)[C@H](C)CN([C@H](C)CO)C(=O)c2cc(NS(=O)(=O)c3ccccc3)ccc2O1,inactive
12,NCc1nnnn1-c1ccc(F)cc1,inactive
13,Cc1ccc(S(=O)(=O)N(C)C[C@H]2OCCCC[C@H](C)Oc3ccc(NC(=O)CCC(F)(F)F)cc3C(=O)N([C@H](C)CO)C[C@H]2C)cc1,inactive
14,C[C@@H]1CCCCO[C@@H](CN(C)C(=O)c2ccccc2)[C@@H](C)CN([C@@H](C)CO)C(=O)c2cc(NS(=O)(=O)c3ccc(Cl)cc3)ccc2O1,inactive
15,C#CCN(O[C@@H](/C=C/[C@@H](O)Cc1ccccc1)C1CC1)[C@@H](Cc1ccc(-n2cc(COc3ccccc3/C=C(C)/C=C/C(=O)NO)nn2)cc1)C(=O)OC,inactive
16,COc1ccc([Si](C)(C)[C@H]2[C@H](CCO)O[C@@]3(C(=O)N(Cc4ccccc4)c4ccc(N5CCCCC5=O)cc43)[C@@H]2C)cc1,inactive
17,C[C@H](CO)N1C[C@H](C)[C@@H](CN(C)S(=O)(=O)c2ccccc2)Oc2ncc(-c3cccc(C(=O)N(C)C)c3)cc2C1=O,inactive
18,C[C@@H]1CN([C@@H](C)CO)C(=O)Cc2cc(NS(=O)(=O)c3ccc(F)cc3)ccc2O[C@H]1CN(C)CC1CC1,inactive
19,C[C@H](CO)N1C[C@H](C)[C@H](CN(C)C(=O)Nc2ccc(C(F)(F)F)cc2)Oc2c(NC(=O)c3nc4ccccc4s3)cccc2C1=O,inactive
20,C[C@H]1CN([C@@H](C)CO)C(=O)c2cc(NC(=O)Cn3cnnn3)ccc2O[C@H]1CN(C)Cc1ccc(Oc2ccccc2)cc1,inactive
